Test [1] can be described thus: ATG_TAL_CIS: Attagene CIS-FACTORIAL HepG2 Assay for human TAL Basal Promoter (AID 2282966; active means hit-call score of the fitted dose curve at least 0.9, where 1 is the maximum; inactive means score below 0.9;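 further: background control endpoint measuring basal TAL promoter reporter mRNA not a specific factor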). Particulars: HepG2 Attagene cis-factorial TAL promoter reporter; actives raise or lower the signal. In outline: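 HepG2 cells transiently transfected with multiplexed cis-promoter reporter units, dosed 24 h. Reporter mRNA quantified by RT-PCR, 6-FAM labelling, HpaI digestion and capillary electrophoresis; TAL basal promoter serves as background control, fitted bidirectionally versus DMSO.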

A short description of test [2]: ATG_TGFb_CIS: Attagene CIS-FACTORIAL HepG2 Assay for human Transforming Growth Factor (TGF) (AID 2282967; active means hit-call score of the fitted dose curve at least 0.9, where 1 is the maximum; inactive means score below 0.9). Particulars: HepG2 Attagene CIS TGFb reporter, mRNA transcription; actives raise or lower the signal. In outline:
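Readout: fluorescently labeled reporter cDNA fragments resolved by capillary electrophoresis after RT-PCR. Transfected HepG2 cells dosed for 24 h; endogenous TF activity at TGFB1-linked cis element; gain or loss fitted relative to DMSO.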

In test [3] the target is Estrogen receptor (Homo sapiens) (UniProt P03372). Description: ATG_ERa_TRANS: Attagene TRANS-FACTORIAL HepG2 Assay for human Estrogen Receptor alpha (ERa) (AID 2282970). Particulars: HepG2 Attagene TRANS ERa GAL4 reporter, mRNA. In outline:
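HepG2 cells transiently transfected with multiplexed GAL4-UAS reporter units read out chimeric NR-Gal4 activity. After 24 h compound exposure, reporter mRNA was quantified by RT-PCR, 6-FAM labeling, HpaI digestion and capillary electrophoresis, relative to DMSO.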

The target in test [4] is X-box-binding protein 1 (Homo sapiens) (UniProt P17861). Description: ATG_Xbp1_CIS: Attagene CIS-FACTORIAL HepG2 Assay for human X-box Binding Protein 1 (XBP1) (AID 2282972; active means hit-call score of the fitted dose curve at least 0.9, where 1 is the maximum; inactive means score below 0.9). Particulars: HepG2 XBP1 cis-element reporter, Attagene multiplex; actives raise or lower the signal. In outline:
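HepG2, transient MRTU transfection (cis-promoter driven), 24 h compound exposure. Total RNA → oligo(dT) RT → PCR → 6-FAM labeling → HpaI cut → CE. Bidirectional fit vs DMSO.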

The target in test [5] is Androgen receptor (Homo sapiens) (UniProt P10275). Briefly: ATG_AR_TRANS: Attagene TRANS-FACTORIAL HepG2 Assay for human Androgen Receptor (AR) (AID 2282973). Particulars: HepG2 Attagene TRANS-FACTORIAL AR reporter transcription. In outline: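 HepG2 cells transiently transfected with AR-Gal4 chimera and GAL4-UAS reporter units; chemical exposure 24 h. Reporter mRNA quantified by RT-PCR with fluorescent labelling and capillary electrophoresis; gain-of-signal fitted against DMSO.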

Test [6] concerns the target Oxysterols receptor LXR-alpha (Homo sapiens) (UniProt Q13133). Description: ATG_LXRa_TRANS: Attagene TRANS-FACTORIAL HepG2 Assay for human Liver X Receptor alpha (LXRa) (AID 2282980). Particulars: HepG2 Attagene TRANS reporter, LXRa transactivation. In outline: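 HepG2 cells transiently transfected with GAL4-UAS reporter units for chimeric NR-Gal4 proteins, exposed to chemicals for 24 h. Reporter mRNA quantified by RT-PCR and capillary electrophoresis; gain of signal fitted relative to DMSO.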

The target of test [7] is Hepatocyte nuclear factor 4-alpha (Homo sapiens) (UniProt P41235). Description: ATG_HNF4a_TRANS: Attagene TRANS-FACTORIAL HepG2 Assay for human Hepatocyte Nuclear Factor 4 alpha (HNF4a) (AID 2282982). Particulars: HepG2 HNF4a transactivation reporter, mRNA readout. In outline:
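Cells used were human HepG2, transiently carrying GAL4-UAS reporter units read out against exogenous NR-GAL4 chimeras. Reporter transcript levels after 24 h dosing were quantified by fluorescent RT-PCR and capillary electrophoresis.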

Test [8] in a line: ATG_M_06_TRANS: Attagene TRANS-FACTORIAL HepG2 Assay for M06 Transcription Factor (Internal Marker) (AID 2282983). Particulars: HepG2 Attagene TRANS M06 internal marker reporter. In outline:
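HepG2 cells transiently transfected with GAL4-UAS multiple reporter units, dosed 24 h. Reporter RNA reverse-transcribed, PCR-amplified, 6-FAM-labeled, HpaI-digested and quantified by capillary electrophoresis; this internal-marker signal fitted upward relative to DMSO.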

The target of test [9] is Nuclear receptor subfamily 4 group A member 2 (Homo sapiens) (UniProt P43354). Description: ATG_NURR1_TRANS: Attagene TRANS-FACTORIAL HepG2 Assay for human Nuclear Receptor Related Protein 1 (NURR1) (AID 2282985). Particulars: HepG2 Attagene TRANS reporter, mRNA readout. In outline: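 After 24 h chemical dosing, total RNA from transiently transfected HepG2 cells was reverse-transcribed and reporter cDNA PCR-amplified, FAM-labelled and analysed by capillary electrophoresis. Activity fitted in positive direction, DMSO as negative control.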

Test [10] addresses Transcriptional activator Myb (Homo sapiens) (UniProt P10242). Description: ATG_Myb_CIS: Attagene CIS-FACTORIAL HepG2 Assay for human Myeloblastosis (Myb) Proto-Oncogene Transcription Factor (AID 2282986; active means hit-call score of the fitted dose curve at least 0.9, where 1 is the maximum; inactive means score below 0.9). Particulars: HepG2 Attagene CIS-FACTORIAL Myb reporter transcription; actives raise or lower the signal. In outline: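 Transiently transfected HepG2 cells carrying a multiplexed cis-promoter reporter set report endogenous Myb activity after 24 h compound exposure. Reporter mRNA is read by RT-PCR with capillary electrophoresis of fluorescent products, fitted bidirectionally against DMSO.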

A short description of test [11]: ATG_M_19_TRANS: Attagene TRANS-FACTORIAL HepG2 Assay for M19 Transcription Factor (Internal Marker) (AID 2282974). Particulars: HepG2 Attagene TRANS-FACTORIAL M19 internal marker reporter. In outline:
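HepG2 transiently transfected with GAL4-UAS multiplex reporter constructs, exposed 24 h; reporter RNA quantified by RT-PCR, 6-FAM labeling, HpaI digestion and capillary electrophoresis; internal background marker fitted upward versus DMSO.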

Test [12] deals with Glucocorticoid receptor (Homo sapiens) (UniProt P04150). Briefly: ATG_GR_TRANS: Attagene TRANS-FACTORIAL HepG2 Assay for human Glucocorticoid Receptor (GR) (AID 2282978).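 Further: activators score as hits since higher reporter transcript over DMSO is fitted.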 Particulars: HepG2 Attagene TRANS GR reporter, mRNA transcription. In outline:
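HepG2 cells transiently transfected with GAL4-UAS reporter units and exogenous GR-Gal4 chimera, dosed 24 h. Reporter mRNA by RT-PCR, FAM labeling, HpaI digest and capillary electrophoresis; gain-of-signal fit versus DMSO.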

Test [13] can be described thus: ATG_M_32_TRANS: Attagene TRANS-FACTORIAL HepG2 Assay for M32 Transcription Factor (Internal Marker) (AID 2282984). Particulars: HepG2 Attagene TRANS M32 internal marker reporter. In outline:
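Human hepatoma HepG2, transient MRTU transfection, 24 h treatment. RNA → RT-PCR → fluorescent primer extension → HpaI digest (2 h, 37 C) → CE. Positive-direction fit vs DMSO.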

Test [14] addresses Bile acid receptor (Homo sapiens) (UniProt Q96RI1). Briefly: ATG_FXR_TRANS: Attagene TRANS-FACTORIAL HepG2 Assay for Farnesoid X Receptor (FXR) (AID 2282979).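 Further: hits raise reporter mRNA above DMSO so AC50 marks FXR activation.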 Particulars: HepG2 Attagene TRANS FXR-GAL4 reporter transcription. In outline:
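HepG2 cells were transiently transfected with GAL4-UAS reporters driven by chimeric NR-Gal4 proteins and dosed for 24 h. Reporter mRNA was quantified by RT-PCR, fluorescent labelling, HpaI digestion and capillary electrophoresis, with gain of signal scored versus DMSO.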

Test [15] addresses Oxysterols receptor LXR-beta (Homo sapiens) (UniProt P55055). Description: ATG_LXRb_TRANS: Attagene TRANS-FACTORIAL HepG2 Assay for human Liver X Receptor beta (LXRb) (AID 2282981). Particulars: HepG2 Attagene TRANS GAL4-LXRb reporter, mRNA. In outline: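 In this TRANS format, exogenous chimeric NR-Gal4 protein activity, not endogenous factors, drives reporter expression in transfected human HepG2 cells. Exposure lasted 24 h; reporter mRNA was read by fluorescent capillary electrophoresis.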

Test [16] concerns the target Nuclear receptor subfamily 1 group I member 3 (Homo sapiens) (UniProt Q14994). Briefly: ATG_CAR_TRANS: Attagene TRANS-FACTORIAL HepG2 Assay for human Constitutive Androstane Receptor (CAR) (AID 2282969).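 Further: activators raise reporter mRNA above DMSO so AC50 marks induction.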 Particulars: HepG2 Attagene TRANS-FACTORIAL CAR reporter. In outline:
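HepG2 cells transiently transfected with multiplexed GAL4-UAS reporter units expressing chimeric NR-Gal4 proteins; compound exposure 24 h. Reporter mRNA measured by RT-PCR, 6-FAM labelling, HpaI digestion and capillary electrophoresis; gain-of-signal fitted against DMSO baseline.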

The nature of test [17]: ATG_GAL4_TRANS: Attagene TRANS-FACTORIAL HepG2 Assay for GAL4 (Internal Marker) (AID 2282976). Particulars: HepG2 Attagene TRANS GAL4 internal marker reporter. In outline:
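Background-control readout: GAL4-UAS reporter transcript in transiently transfected HepG2 cells after 24 h compound exposure. Measured by RT-PCR, 6-FAM primer extension, HpaI digest and capillary electrophoresis; gain-of-signal fit versus DMSO.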

Inconclusive results are not listed. The source made the active and inactive calls. How the source made its calls, unless noted: active means hit-call score of the fitted dose curve at least 0.9, where 1 is the maximum; inconclusive means response in the unintended direction; inactive means score below 0.9.

Chain of Androgen receptor (Homo sapiens) (P10275 whole entry, looked up, the tested form may be a part): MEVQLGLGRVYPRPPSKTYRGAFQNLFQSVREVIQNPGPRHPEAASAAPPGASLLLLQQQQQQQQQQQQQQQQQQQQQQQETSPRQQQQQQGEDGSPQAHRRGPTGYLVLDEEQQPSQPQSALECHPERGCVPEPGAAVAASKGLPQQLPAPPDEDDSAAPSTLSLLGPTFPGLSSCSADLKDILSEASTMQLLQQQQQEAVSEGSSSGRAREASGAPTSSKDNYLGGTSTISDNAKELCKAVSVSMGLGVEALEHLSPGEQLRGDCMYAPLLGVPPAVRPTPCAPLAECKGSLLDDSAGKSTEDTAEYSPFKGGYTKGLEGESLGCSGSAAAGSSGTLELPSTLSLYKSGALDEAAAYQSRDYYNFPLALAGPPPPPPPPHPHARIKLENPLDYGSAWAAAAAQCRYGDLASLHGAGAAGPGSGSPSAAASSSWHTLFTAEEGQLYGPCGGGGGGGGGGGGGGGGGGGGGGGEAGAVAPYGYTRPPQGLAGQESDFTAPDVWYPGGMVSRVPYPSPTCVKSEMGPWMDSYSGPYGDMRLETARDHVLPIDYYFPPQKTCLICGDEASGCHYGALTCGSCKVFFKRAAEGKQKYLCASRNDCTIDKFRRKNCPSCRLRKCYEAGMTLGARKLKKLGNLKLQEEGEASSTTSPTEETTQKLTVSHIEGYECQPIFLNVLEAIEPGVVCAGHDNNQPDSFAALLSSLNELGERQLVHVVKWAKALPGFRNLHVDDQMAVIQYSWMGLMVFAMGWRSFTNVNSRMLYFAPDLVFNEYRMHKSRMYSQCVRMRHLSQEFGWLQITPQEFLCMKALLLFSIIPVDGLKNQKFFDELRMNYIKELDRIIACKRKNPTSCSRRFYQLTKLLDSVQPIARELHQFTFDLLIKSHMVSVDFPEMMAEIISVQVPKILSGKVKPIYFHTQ
Chain of Hepatocyte nuclear factor 4-alpha (Homo sapiens) (P41235 whole entry, looked up, the tested form may be a part): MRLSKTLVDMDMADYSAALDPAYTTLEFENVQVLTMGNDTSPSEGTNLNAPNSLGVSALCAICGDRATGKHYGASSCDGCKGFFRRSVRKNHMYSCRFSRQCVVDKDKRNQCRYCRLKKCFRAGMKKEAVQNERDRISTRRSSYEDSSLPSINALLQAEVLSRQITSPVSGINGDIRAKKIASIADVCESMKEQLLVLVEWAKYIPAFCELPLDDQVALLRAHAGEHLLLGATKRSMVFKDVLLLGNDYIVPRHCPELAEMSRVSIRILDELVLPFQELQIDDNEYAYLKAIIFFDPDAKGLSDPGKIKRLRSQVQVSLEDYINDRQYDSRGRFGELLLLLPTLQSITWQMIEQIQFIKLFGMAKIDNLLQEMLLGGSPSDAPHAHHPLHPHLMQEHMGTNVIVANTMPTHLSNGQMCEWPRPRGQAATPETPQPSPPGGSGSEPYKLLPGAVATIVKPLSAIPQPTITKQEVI
Chain of Transcriptional activator Myb (Homo sapiens) (P10242 whole entry, looked up): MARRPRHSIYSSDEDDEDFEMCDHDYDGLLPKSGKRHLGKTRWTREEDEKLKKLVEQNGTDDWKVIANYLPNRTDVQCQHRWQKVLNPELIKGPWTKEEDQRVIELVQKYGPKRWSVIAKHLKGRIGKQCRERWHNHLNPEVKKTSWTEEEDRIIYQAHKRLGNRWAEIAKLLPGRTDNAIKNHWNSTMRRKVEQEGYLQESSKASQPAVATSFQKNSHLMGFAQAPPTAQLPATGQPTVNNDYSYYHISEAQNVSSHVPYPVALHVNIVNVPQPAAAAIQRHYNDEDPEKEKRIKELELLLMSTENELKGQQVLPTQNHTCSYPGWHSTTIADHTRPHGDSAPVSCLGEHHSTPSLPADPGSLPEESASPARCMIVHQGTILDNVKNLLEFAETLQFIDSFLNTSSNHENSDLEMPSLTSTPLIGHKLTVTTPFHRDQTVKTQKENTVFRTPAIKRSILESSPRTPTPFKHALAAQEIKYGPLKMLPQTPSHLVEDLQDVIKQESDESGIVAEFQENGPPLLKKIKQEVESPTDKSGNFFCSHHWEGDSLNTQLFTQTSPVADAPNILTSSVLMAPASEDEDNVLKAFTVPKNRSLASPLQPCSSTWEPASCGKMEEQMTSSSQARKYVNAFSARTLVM
Chain of Oxysterols receptor LXR-beta (Homo sapiens) (P55055 whole entry, looked up, the tested form may be a part): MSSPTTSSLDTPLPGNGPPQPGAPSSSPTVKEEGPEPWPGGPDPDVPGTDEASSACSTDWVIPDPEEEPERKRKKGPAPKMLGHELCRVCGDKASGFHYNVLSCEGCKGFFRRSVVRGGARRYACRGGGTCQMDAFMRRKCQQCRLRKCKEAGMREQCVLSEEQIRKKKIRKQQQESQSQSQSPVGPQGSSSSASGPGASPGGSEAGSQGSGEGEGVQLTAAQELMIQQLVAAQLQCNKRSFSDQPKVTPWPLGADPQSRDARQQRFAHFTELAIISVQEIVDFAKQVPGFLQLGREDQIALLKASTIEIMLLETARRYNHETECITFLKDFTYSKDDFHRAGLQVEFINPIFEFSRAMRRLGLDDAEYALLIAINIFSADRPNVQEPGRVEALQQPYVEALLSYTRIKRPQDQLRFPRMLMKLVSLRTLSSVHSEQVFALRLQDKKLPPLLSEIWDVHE
Chain of X-box-binding protein 1 (Homo sapiens) (P17861 whole entry, looked up): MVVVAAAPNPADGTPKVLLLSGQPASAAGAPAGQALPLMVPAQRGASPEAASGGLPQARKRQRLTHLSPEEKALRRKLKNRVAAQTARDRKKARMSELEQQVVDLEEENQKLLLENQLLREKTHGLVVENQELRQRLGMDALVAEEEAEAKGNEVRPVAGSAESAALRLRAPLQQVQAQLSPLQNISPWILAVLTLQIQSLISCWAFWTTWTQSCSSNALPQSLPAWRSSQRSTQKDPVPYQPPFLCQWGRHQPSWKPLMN
Chain of Estrogen receptor (Homo sapiens) (P03372 whole entry, looked up, the tested form may be a part): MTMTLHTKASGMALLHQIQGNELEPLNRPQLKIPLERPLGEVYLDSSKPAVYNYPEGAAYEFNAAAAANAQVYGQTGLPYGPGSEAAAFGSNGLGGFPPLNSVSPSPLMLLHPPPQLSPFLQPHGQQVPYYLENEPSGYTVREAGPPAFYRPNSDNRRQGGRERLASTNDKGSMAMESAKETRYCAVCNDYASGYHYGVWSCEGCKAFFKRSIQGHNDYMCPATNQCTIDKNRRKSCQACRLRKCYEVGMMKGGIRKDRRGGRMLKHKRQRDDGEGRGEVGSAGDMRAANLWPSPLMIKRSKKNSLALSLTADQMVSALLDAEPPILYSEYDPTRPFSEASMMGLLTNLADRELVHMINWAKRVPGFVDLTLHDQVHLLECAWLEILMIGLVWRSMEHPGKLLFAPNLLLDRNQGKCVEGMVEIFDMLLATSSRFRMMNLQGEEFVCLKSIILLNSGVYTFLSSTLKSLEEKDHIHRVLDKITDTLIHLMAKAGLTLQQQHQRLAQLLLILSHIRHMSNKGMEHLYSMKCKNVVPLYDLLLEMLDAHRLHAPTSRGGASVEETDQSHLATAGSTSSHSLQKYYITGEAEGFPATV
Chain of Nuclear receptor subfamily 1 group I member 3 (Homo sapiens) (Q14994 whole entry, looked up, the tested form may be a part): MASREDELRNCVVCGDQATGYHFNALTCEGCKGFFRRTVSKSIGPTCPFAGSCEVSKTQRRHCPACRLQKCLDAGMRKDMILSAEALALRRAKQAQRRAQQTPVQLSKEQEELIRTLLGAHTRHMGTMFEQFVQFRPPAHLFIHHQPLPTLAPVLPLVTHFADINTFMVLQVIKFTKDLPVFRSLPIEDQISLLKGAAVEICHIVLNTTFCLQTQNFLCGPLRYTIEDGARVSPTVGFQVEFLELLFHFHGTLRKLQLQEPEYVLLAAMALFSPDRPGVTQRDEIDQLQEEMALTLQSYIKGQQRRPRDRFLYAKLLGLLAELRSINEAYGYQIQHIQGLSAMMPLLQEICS
Chain of Oxysterols receptor LXR-alpha (Homo sapiens) (Q13133 whole entry, looked up, the tested form may be a part): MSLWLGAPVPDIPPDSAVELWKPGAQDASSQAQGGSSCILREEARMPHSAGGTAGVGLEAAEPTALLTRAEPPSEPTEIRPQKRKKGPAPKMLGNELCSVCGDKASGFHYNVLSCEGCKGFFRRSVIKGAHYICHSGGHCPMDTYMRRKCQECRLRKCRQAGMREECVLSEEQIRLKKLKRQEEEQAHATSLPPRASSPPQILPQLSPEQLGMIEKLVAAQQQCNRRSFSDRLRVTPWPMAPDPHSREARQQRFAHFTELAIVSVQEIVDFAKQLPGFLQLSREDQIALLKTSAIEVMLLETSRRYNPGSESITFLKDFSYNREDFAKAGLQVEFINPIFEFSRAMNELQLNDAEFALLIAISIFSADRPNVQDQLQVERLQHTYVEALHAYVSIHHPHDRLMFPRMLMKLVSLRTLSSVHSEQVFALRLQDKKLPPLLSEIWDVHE
Chain of Nuclear receptor subfamily 4 group A member 2 (Homo sapiens) (P43354 whole entry, looked up): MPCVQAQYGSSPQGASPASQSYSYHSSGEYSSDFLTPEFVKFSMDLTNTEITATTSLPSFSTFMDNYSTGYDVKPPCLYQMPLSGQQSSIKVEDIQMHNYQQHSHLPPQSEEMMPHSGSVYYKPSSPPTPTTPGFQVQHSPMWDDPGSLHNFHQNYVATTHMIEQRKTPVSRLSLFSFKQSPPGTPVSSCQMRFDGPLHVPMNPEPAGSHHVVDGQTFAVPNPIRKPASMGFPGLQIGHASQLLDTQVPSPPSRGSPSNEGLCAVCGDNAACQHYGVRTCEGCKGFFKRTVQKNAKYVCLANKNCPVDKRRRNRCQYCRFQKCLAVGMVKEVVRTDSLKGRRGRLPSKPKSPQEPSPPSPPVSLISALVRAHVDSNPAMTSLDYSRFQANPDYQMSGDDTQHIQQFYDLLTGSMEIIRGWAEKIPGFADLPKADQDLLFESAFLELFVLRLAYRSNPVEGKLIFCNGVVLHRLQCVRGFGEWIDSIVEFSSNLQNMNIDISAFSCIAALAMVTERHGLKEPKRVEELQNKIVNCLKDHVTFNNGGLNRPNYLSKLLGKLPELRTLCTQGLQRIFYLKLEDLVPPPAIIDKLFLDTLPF

Turning to `C[C@H]1CCCC(=O)CCC/C=C/c2cc(O)cc(O)c2C(=O)O1`, the call in [1], in test [2], in test [4], in test [5], in test [6] and in test [7] was inactive. Further, the compound was called inactive in test [8], in [9] and in [10]. In addition, in [3], the AC50 (commonly the midpoint of the concentration-response curve, whichever way the signal moves) was 0.00409 µM (active).

Take `Cc1cc(Cl)ccc1O[C@H](C)C(=O)O`: the compound was called inactive in test [1], in test [2], in test [4], in test [7], in test [8] and in test [9]. In addition, the result in test [10] was inactive.

Regarding `O=CC=O`, the call in test [1], in test [2], in test [3], in test [4], in test [5] and in test [7] was inactive. Moreover, the outcome in test [8] and in test [10] was inactive.

As for `Cc1ccccc1C(=O)Nc1cccc(OC(C)C)c1`, the compound was classed as inactive in [1], in test [2], in test [4], in [5], in [11] and in test [12]. The result in test [6], in test [7], in [13] and in test [10] was inactive.

As to `Oc1cccc2cccnc12`, the call in test [1], in [2], in test [4], in test [14], in [6] and in test [15] was inactive. Further, the call in test [7], in [8] and in [10] was inactive.

`C=CCc1ccc(OC)cc1`: the result in [1], in [2], in test [16], in test [4], in [17] and in test [6] was inactive. In addition, the compound was called inactive in test [8], in test [13], in test [9] and in test [10].

Consider `N#Cc1ccccn1`, for which the compound was called inactive in [1], in [2], in test [16], in [4], in test [17] and in [6]. Further, the compound was called inactive in test [15], in test [7], in [8], in test [13], in test [9] and in test [10].

As to `ClCc1ccccn1`, the compound was classed as inactive in test [1], in test [2], in [16], in test [15], in test [7] and in test [8]. Besides, the compound was classed as inactive in [13] and in test [10]. Besides, in test [4], the AC50 was 65.6 µM (active).

Consider `Nc1cccc2ccccc12`, for which the outcome in test [1], in [2], in [3], in [4], in test [11] and in test [15] was inactive. For the same compound, the outcome in [9] and in [10] was inactive.

The values are drawn from PubChem BioAssay (EPA / NIEHS).
